Several values for one entry are separate records, joined by “and”; a condition that tells them apart may be missing. Equal entries are not always repeated. About 83,000 compounds went through this panel and 20% of them were active in at least one assay; those are over-represented in the sample as a whole.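 Percent growth is the endpoint: 0 to 100 indicates growth inhibition (40 means 60% inhibition), 0 means no net growth, and negative values indicate cell death.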 Unmarked numbers belong to inactive results. Activity calls are given as the source filed them. The calls were made as follows: active = growth percent below 10; inactive = the rest.
Columns and labels:
Experiment in all cases: NCI-60 one-dose screen, 48 h (100 = growth as untreated, 0 = no growth, -100 = all killed)
Conditions in all cases: 10 µM unless noted
T-47D breast = test system: T-47D breast
BT-549 breast = test system: BT-549 breast
MDA-MB-435 melanoma = test system: MDA-MB-435 melanoma
SW-620 colon = test system: SW-620 colon
MCF7 breast = test system: MCF7 breast
HCT-116 colon = test system: HCT-116 colon
HCC-2998 colon = test system: HCC-2998 colon
KM12 colon = test system: KM12 colon
MDA-MB-468 breast = test system: MDA-MB-468 breast

Row | SMILES | growth (T-47D breast) | growth (BT-549 breast) | growth (MDA-MB-435 melanoma) | growth (SW-620 colon) | growth (MCF7 breast) | growth (HCT-116 colon) | growth (HCC-2998 colon) | growth (KM12 colon) | growth (MDA-MB-468 breast)
1 | O=C1Nc2cc(-c3ccc(NS(=O)(=O)c4ccc([N+](=O)[O-])cc4)cc3)ccc2/C1=C/c1ccc[nH]1 | 15.9% | -23% (active) | 1.34% (active) | 6.1% (active) | -23.6% (active) | -48.6% (active) | 32.2% | 27.5% | -29.6% (active)
2 | CCc1ccccc1-c1nc(CN[C@@H]2C[C@@H]3C[C@H]([C@H]2C)C3(C)C)c(C)o1 | -60.3% (active) | -89.7% (active) | -79.5% (active) | -43.5% (active) | -84.4% (active) | -82.4% (active) | -83.9% (active) | -87.4% (active) | -83.4% (active)
3 | C#CCCCNCCNc1ccnc2cc(Cl)ccc12 | 71% | 66.5% | 59.7% | 76.8% | 52% | 49.5% | 62% | 91.3% | 50.4%
4 | O=C(N/N=C/c1occc1Br)c1[nH]c2ccc(Br)cc2c1-c1ccccc1 | -77% (active) | -89.4% (active) | -90.4% (active) | -86.3% (active) | -66.9% (active) | -74.5% (active) | -89.6% (active) | -46.6% (active) | -75.1% (active)
5 | Cc1cccc(NCC(=O)N2CCN(c3ncnc4c3cnn4-c3ccccc3)CC2)c1 | 33.6% | 76.9% | 59% | 81.5% | 45.6% | 58.7% | 86.4% | 40.6% | 35.8%
6 | O=C(CSc1nc2ccccc2c(=O)[nH]1)Nc1ccccc1C(=O)O | 93.9% | 103% | 104% | 130% | 84.5% | 107% | 125% | 100% | 92.5%
7 | Cc1ccc(C(C(=O)NC2CCCCC2)N(Cc2ccccc2Cl)C(=O)c2ccc(CN3CCOCC3)o2)o1 (configuration not stated) | 99.9% | 152% | 102% | 105% | 95.3% | 89.1% | 94.7% | 99.4% | 84.7%
8 | Clc1ccc(-c2nc3c4c(-c5ccccc5)c(-c5ccccc5)n(Cc5ccccc5)c4ncn3n2)cc1 | 7.51% (active) | -28.4% (active) | 5.5% (active) | 12% | -2.7% (active) | 3.25% (active) | 22.1% | 9.06% (active) | -40.4% (active)
9 | CCOc1ccccc1[C@H]1C(C(=O)c2ccc(Cl)cc2)C2(N[C@@H]1c1ccccc1)C(=O)Nc1ccc(Br)cc12 (some centres not stated) | 13.2% | -67.7% (active) | -59.3% (active) | 15.8% | -11.9% (active) | -92.6% (active) | -22% (active) | -9.26% (active) | -21.5% (active)
10 | O=C(N=Nc1c(O)[nH]c2ccc(Cl)cc12)c1ccc2nc(-c3ccc(Cl)cc3)[nH]c2c1 | -2.02% (active) | 49% | -32.9% (active) | 3.1% (active) | 1.03% (active) | 9.89% (active) | -34.6% (active) | 42.3% | -80.7% (active)
11 | CN1CCN(C(=O)CCN(C(=O)Oc2cc3c(c4ccccc24)[C@H](CCl)CN3C(=O)c2cc3cc(OCCCN4CCC4)ccc3[nH]2)[C@H]2CCSSC2)CC1 | -40.9% (active) | -68.3% (active) | -37.1% (active) | -54.2% (active) | -67.4% (active) | -42.7% (active) | -91.2% (active) | -63.3% (active) | -82.9% (active)
12 | COc1cc(C2CC(c3cc(OC)c(OC)c(OC)c3)=Nc3c(N)nc(N)nc3N2)ccc1Oc1nc(Nc2ccc(F)cc2)nc(N(C)C)n1 (configuration not stated) | 65.8% | 74.7% | 66.4% | 50.7% | 23.4% | 22.9% | 36.8% | 42.9% | -22.6% (active)
13 | COc1cc(/C=C/C(=O)c2cnn(-c3cc(=O)[nH]c4ccccc34)c2C)cc(OC)c1OC | 10.7% | -4.19% (active) | 21.1% | 24.4% | 10.8% | 5.92% (active) | -1.51% (active) | 4.79% (active) | -35.3% (active)
14 | COc1c(F)ccc(C(=O)Nc2ccc3nc(NC(=O)C4CCCN(S(=O)(=O)c5ccc(C(C)(C)C)cc5)C4)sc3c2)c1F (configuration not stated) | 42.5% | 60.4% | 76.7% | 88.5% | 41.5% | 58.3% | 84.8% | 68.4% | 86.7%
15 | CCOC(=O)/C(F)=C/C1CC1CCc1ccc(OCC)cc1 (configuration not stated) | 74.7% | 106% | 99% | 92% | 85.7% | 93.7% | 90.5% | 83.9% | 71.6%
16 | Cc1ccc(C2CC(c3ccc(NC(=O)Nc4ccccc4)cc3)=NN2c2ccc(S(N)(=O)=O)cc2)cc1 (configuration not stated) | -74.7% (active) | -79.6% (active) | -91.8% (active) | -83.4% (active) | -82.4% (active) | -74.4% (active) | -75.4% (active) | -50% (active) | -93.4% (active)
17 | COC(=O)c1cccc(Oc2ccc(NC(=O)Nc3cc(C(F)(F)F)ccc3F)cc2)c1 | 47% | 64.7% | 92.4% | 89.7% | 61.8% | 60.7% | 96.9% | 75.3% | 71.5%
18 | N#Cc1ccc(C(=O)NNC(=O)CSc2nc3sc4c(c3c(=O)n2-c2ccc(Cl)cc2)CCCC4)cc1 | 58.6% | 22.7% | 63.7% | 60.3% | 63% | 37.5% | 96.1% | 91.2% | 92%
19 | NCCCCn1c(SCCc2c[nH]c3ccccc23)nnc1-c1ccc2ccccc2n1 | -63.4% (active) | 54.5% | -75% (active) | -73.1% (active) | -88.8% (active) | -94.1% (active) | -90.2% (active) | 13.1% | -87.1% (active)
20 | CN(C)c1nc(NCCNS(=O)(=O)c2ccc(C(=O)/C=C/c3ccc(F)cc3)cc2)nc(N2CCOCC2)n1 | 35.4% | -24.8% (active) | 3.15% (active) | -48.6% (active) | 17.8% | -96% (active) | -96.5% (active) | -42.5% (active) | -36.6% (active)
21 | O=C(NNC(=S)NCCc1ccccc1)c1ccc(OCc2nc3ccc(Cl)cc3[nH]2)cc1 | 39.4% | 61.5% | 84.3% | 129% | 34.2% | 64.3% | 104% | 63% | 61.4%
22 | CCOc1ccc(-c2cc(-c3cc(C(C)C)c(O)cc3C)nn2-c2ccc(S(N)(=O)=O)cc2)cc1 | 18.4% | 3.59% (active) | -43.6% (active) | 33.3% | 12% | 24% | 4.6% (active) | 7.96% (active) | -16.5% (active)
23 | N#Cc1c(-c2ccc(F)cc2)nc(SCc2ccc(F)cc2)nc1N1CCNCC1 | -66.9% (active) | 82.7% | -84.7% (active) | -83.7% (active) | -90.5% (active) | -99.3% (active) | -91% (active) | -81.2% (active) | -72% (active)
24 | O=C(c1ccc(Cl)cc1)C1[C@H](c2ccccc2Cl)[C@@H](c2ccccc2)NC12C(=O)Nc1ccc(Cl)cc12 (some centres not stated) | -71.1% (active) | -87.2% (active) | -87.5% (active) | -61.5% (active) | -37.7% (active) | -89.3% (active) | -85.6% (active) | -48% (active) | -52.5% (active)
25 | O=C1NC(=S)/C(=C/c2cn(-c3ccccc3)nc2-c2ccccc2)S1 | 0.334% (active) | -9.85% (active) | 24.6% | 39.3% | 3.28% (active) | 18.6% | 29.2% | 19.4% | 22.3%
26 | COc1ccc(Nc2ncnc3sc4c(c23)CCN(Cc2ccccc2)C4)cc1 | 27.3% | 38.8% | 82.1% | 99.8% | 53.4% | 86.4% | 105% | 82.1% | 56.6%
27 | COc1ccc2c(c1)C(Sc1ccc(F)cc1)c1c(nc(N)c(C#N)c1N)O2 (configuration not stated) | 79% | 62.1% | 91% | 84.7% | 67.5% | 79.9% | 114% | 85% | 99.6%
28 | CC(=O)Nc1cccc(-n2c(COc3ccc(I)cc3)nc3ccccc32)c1 | 54.6% and 107% | 96.9% and 110% | 97.7% and 108% | 96.6% and 108% | 74.7% and 103% | 80.4% and 104% | 118% and 119% | 94.7% and 98.5% | 78.7% and 111%

From PubChem BioAssay (NCI)
